{
  "source": "the supplement of paper PMC12632987",
  "binders": {"B1": {"name": "LC3A_free_46_2334 (protein)", "chain": "TLVVVEVDVLAPDRATAEAFVADLEARIRARLAEAGIDAEVEVELEEGPDGKTFRVTVKVRLKDPEADPQEVADLVVDAIDESAEEHGLSYIISVEIIEE"}, "B2": {"name": "LC3A_28_811 (protein)", "chain": "SHVDEVIAAVKEEGEKLKNSKEDVLLEVRVSGDITVEEAERLMDAIEEIARELAKNRKVYIVITAEEPISQEVLDTILDRAEEIEEKYPNVSVIVALPEE"}, "B3": {"name": "LC3A_3_1711 (protein)", "chain": "GEELIEEAEKILKEKGLSEETKKAVLEALKALLEKGYINAAKELIKLLKEAKDLSDEVILDFAKDVLEYVKTEDVSEEETIKKIKEEYEIAKNEEEIEEL"}, "B4": {"name": "LC3A_free_46_2301 (protein)", "chain": "IKVEIDIYFGAAPLEKIEEAAKRLTETAEKKAKELGAEVEIEVKITKNEDGTYTLEIRITAKVKTLEDANKFIQAISDKVDEINKELGIAAIMSIEVIEE"}, "B5": {"name": "LC3A_3_1472 (protein)", "chain": "LEERLEEVLKRLREAGASEEVLEAVREAYEKLKELGHEEAAKTFIEEMEKLVGLPSELLLAFAEDVLAAVEKYADDPEKLIEEIKSIAAATRNEAEIIEL"}, "B6": {"name": "LC3A_28_903 (protein)", "chain": "SPALESAEKALKEVKKAVAAGNQEPLVLEVKAPSTQEDVDKLLKLLEEIAEEASKLKGVSIIIDIDESVSQENRDRIIDKAEELEEKYPNVTIIIALPES"}, "B7": {"name": "LC3A_17_539 (protein)", "chain": "KEELKEELKKLIEEAEKLVEEVKPYIPEEAEKAKKRLKEAKKLLEEGKLKEAAELLAETADEMADAVSETEWEDPLKRTLLELEFDSLAIEAESILLKLE"}, "B8": {"name": "LC3A_28_1059 (protein)", "chain": "MSIEEELEEALEEAREAVERGEEALIELTIDEDATEEDVELVLETMEEIAELTKDLPRTTIVVDVDHKNKEEVTKLVSEKGDRLEKRYPNVTVIIALSEE"}, "B9": {"name": "LC3A_28_671 (protein)", "chain": "SALEEQLEKALAEAKKLAAKGEPGVIVIEVPGDATEEEIERLIKTLEEIAEILKDVKGSAIVIELDKDLKEEHRQRIIDAAERINEKYPNVTVIIAMEER"}, "B10": {"name": "LC3A_45_1922 (protein)", "chain": "MYEATLDLLVPKELAEEAYELIKKLLEELEKKRGPNFKVDYETLDASYEASKDEEDVYLEVKIYAPTEEEALDAAIEIEEELSKELGGKVASIISVKKVP"}, "B11": {"name": "LC3A_28_979 (protein)", "chain": "SALEKELAAKIAEAKKAAAAGEPAVITIKVSGDTNEEQLAKIIETLEEIAEILKDVKGSAIIIDIDRGVDPKHKQKLIDKGEEIEKKYPNVTVIFALEEE"}, "B12": {"name": "LC3A_36_1337 (protein)", "chain": "MVVIVLSAASEEVRAAEEAHYRAKGATVFAVAVEDLDEATKEEILAVVKAAGPDADIIIVAVAETEEGLAKVLKKASELADYIEEETGRTVIIEVDLVEK"}, "B13": {"name": "LC3A_141_370 (protein)", "chain": "KTVTFTKTFTNSSLDEVIAGMEELEKEVLAAHEKLGGGKVKVTVTVTIKNSKTGETKVIKEEFEADKETLEMIMEGVLIEAASARLTENANITVTVTLEA"}, "B14": {"name": "LC3A_28_1047 (protein)", "chain": "SELEENAEKAIAEARKQLEQGEEAVVTLKVPDMPTEEAVRIFRETLERLIALSKEYGGKKISVVVDFDGDQETFDAIVDIAEEAEKADPNLTVIVALSEE"}, "B15": {"name": "LC3A_28_815 (protein)", "chain": "MTAEEIIKQIREQAEKGKQSDEMVLIEVKISGTITEEEAKEIMEVIREESAELAKDRPVAVLIDLEAPISQEVIDLIADMAEEIEKELPNVSVIIALPEE"}, "B16": {"name": "LC3A_free_8_2554 (protein)", "chain": "ISEEQKAKISEVLDKAEEEIVKKAKEMGVSEEEINELEALMGFLLQDVLDALEEGPEAALKAFEEESKLIVEYAKELGEELAKEVKKVLEEAKKEIEKIL"}, "B17": {"name": "LC3A_28_1007 (protein)", "chain": "MSLIEKTKEEIKKALEQAEKGEDAFLEIEIPSTATKEEVEEVLKLIEEAAKEVSKLEGVKLYVVIDDSGSPEIHDLVVDRADEIEEKYPNVSVIIAYDDK"}, "B18": {"name": "LC3A_free_46_2383 (protein)", "chain": "YKAEIDIDFGAMDKETAEKIAEEIKKAAEEISKKYGVKVEVEVEIIEDEDGNYYLRVKITIEGEDKEKVEEAVNELIEKIDEIAEKANVSYIISVEFIDE"}, "B19": {"name": "LC3A_132_254 (protein)", "chain": "SEELLEKALKELKELLDKIVADLKAGKDPWPTINKLYELALKYAEKLSLEETEKLAEESEKYAEELFAKELDPNDEEARRTLDIVEMLLESVLIEKELRS"}, "B20": {"name": "LC3A_132_253 (protein)", "chain": "SKELLEKALKELKEILDKIVELLQAGKDPWPAIKELYEKALEYAKKLSLEETEKLAEEVEAYAEKLFAERLDPNNEEARRALEHIEMLLESVLIEKELRS"}, "B21": {"name": "LC3A_132_255 (protein)", "chain": "SKELLEKALKELKEILDKIVELLQAGKDPWPAVKELEEKAEEYAEKLSLEETEELVKESEKYAEELFAARLDPNNEEARRVLDHIEMLFESVLIEKELKS"}, "B22": {"name": "LC3A_28_1225 (protein)", "chain": "AAVDAEIAAARAAMAAAAAAGEEATITVKITGKTTLADVKRLMEALRAIVAEHAHLPRISIIIDLSGKVTQEQIDAAAEGGERIEKEFPNVTVILALDEN"}, "B23": {"name": "LC3A_28_983 (protein)", "chain": "MDPREQVEELIKKAKEAAAKGEATVFTITVTSTATEEDIELITEGLKEIAEILKDVKGSAIIVDVESGVPEEYIDKIAETMEEIEKANPNVTTIIALDED"}, "B24": {"name": "LC3A_free_8_2473 (protein)", "chain": "SVQELVDQITALLDELEEKVREKAKELGVDELDILELELEIGSLIADLISASDGTIEEVKEIAEEGLEEIEELAKELSEEIAEIVRETREKILALLEAAE"}, "B25": {"name": "LC3A_free_0_2120 (protein)", "chain": "KKTVVEVVIILDDSTSEEKAKEIHEKLKEEAEKLAKENGGELKSSLSKSDGSYIITLEITFDTEDIDLALEVERKLVEIAEKILKEANVEATIYSSVYLE"}, "B26": {"name": "LC3A_free_39_2211 (protein)", "chain": "SEEELEELLKKVAEESGLDYEYIRERVEEIRRVAGLSLEQMLELVKAILEAVREGADAEEILEEVLALAKELVAAGKSPEEIAEALLEEVEDFRNLIPLD"}, "B27": {"name": "LC3A_free_39_2213 (protein)", "chain": "SEEELEELLKKVAEESGLDYEYIKKKIEEIQKVAGLSLEQMKKIVEAILEAVKEGANAEEILERILALAKELKAAGKSPEEIAKALLEEVEDYRNLIPLD"}, "B28": {"name": "LC3A_free_0_2116 (protein)", "chain": "KKTVVEVLVILDESTTEEEAKKAYEELKKKAEEIAKKYGWEVKVELSKSDGSWIITVTLTSDSTDIDKALEIARELSDAAEEIAKELGLDATIYESVYLE"}, "B29": {"name": "LC3A_28_1087 (protein)", "chain": "SELEEQLKKALEEAKKAKEEGKEVTLEITVPDTATEEDIELVKETLKEIAEIAKELPSLSVVINLTGKNAQAKATELSAHAEELEKEVPNLTVIIALDED"}},
  "note": "Whole data set: some 2,300 sequences, median “median log2 fold change of GCK-ALFA target abundance (FLAG IP / Myc IP barcode read proportion)” near 0.095, cut for the lowest 2% near -0.47. The sample as a whole holds a higher share of the lowest values than the screen did.",
  "data": [
    {"biological_target": "MAP1LC3A, Q9H492", "test": "median log2 fold change of GCK-ALFA target abundance (FLAG IP / Myc IP barcode read proportion) (log2 ratio); each designed protein is fused to an ALFA-tag nanobody in HEK293 cells to bring the named protein to FLAG-tagged glucokinase (GCK); Myc marks an untargeted standard; higher = target protein stabilised (more abundant)", "settings": "target protein: 3xFLAG-MCP-GCK-ALFA reporter; HEK293 landing pad (RPLP)", "summary_of_the_method": "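The readout is target abundance, the per-binder median log2 ratio of FLAG to Myc barcode read proportions. It came from HEK293 landing-pad cells carrying a recombined ALFA-nanobody-fused binder library, induced with 2 μg mL^−1 doxycycline and transfected with a plasmid for a FLAG-tagged target and a Myc-tagged standard. After 48 h, lysates were immunoprecipitated with anti-FLAG and anti-Myc, and circular RNA barcodes were reverse transcribed, amplified and sequenced. Each barcode needed a proportion of at least 10^−7 in both replicates and each binder at least 3 barcodes per replicate, a pseudocount of 10^−6 was added, and the replicates were pooled.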", "values": [
      {"binder": "B1", "median log2 fold change": 0.0611},
      {"binder": "B2", "median log2 fold change": -0.124},
      {"binder": "B3", "median log2 fold change": -0.0281},
      {"binder": "B4", "median log2 fold change": -0.0458},
      {"binder": "B5", "median log2 fold change": 0.213},
      {"binder": "B6", "median log2 fold change": -0.303},
      {"binder": "B7", "median log2 fold change": -0.51},
      {"binder": "B8", "median log2 fold change": -0.148},
      {"binder": "B9", "median log2 fold change": 0.0757},
      {"binder": "B10", "median log2 fold change": -0.405},
      {"binder": "B11", "median log2 fold change": -0.00812},
      {"binder": "B12", "median log2 fold change": 0.15},
      {"binder": "B13", "median log2 fold change": -0.474},
      {"binder": "B14", "median log2 fold change": -0.153},
      {"binder": "B15", "median log2 fold change": -0.179},
      {"binder": "B16", "median log2 fold change": -0.0712},
      {"binder": "B17", "median log2 fold change": -0.353},
      {"binder": "B18", "median log2 fold change": 0.115},
      {"binder": "B19", "median log2 fold change": -0.669},
      {"binder": "B20", "median log2 fold change": 0.0444},
      {"binder": "B21", "median log2 fold change": 0.276},
      {"binder": "B22", "median log2 fold change": 0.191},
      {"binder": "B23", "median log2 fold change": -0.2},
      {"binder": "B24", "median log2 fold change": -0.379},
      {"binder": "B25", "median log2 fold change": -0.12},
      {"binder": "B26", "median log2 fold change": -0.819},
      {"binder": "B27", "median log2 fold change": 0.203},
      {"binder": "B28", "median log2 fold change": -0.122},
      {"binder": "B29", "median log2 fold change": 0.251}
    ]}
  ]
}
